These results are taken from PubChem BioAssay (NCI).

Test systems include DU-145 prostate; K-562 leukemia; MALME-3M melanoma; MDA-MB-231 breast; RXF 393 renal; SF-268 CNS; SF-295 CNS; SF-539 CNS; UACC-257 melanoma; M14 melanoma; HCT-15 colon; HT29 colon; SNB-75 CNS; SNB-19 CNS; U251 CNS; PC-3 prostate; SK-MEL-5 melanoma; UACC-62 melanoma; LOX IMVI melanoma; SK-MEL-28 melanoma.
Holding throughout (assay): NCI-60 one-dose screen, 48 h (100 = growth as untreated, 0 = no growth, -100 = all killed)
Holding throughout (details): 10 µM unless noted

This is part of a sample that, as a whole, favours compounds with a hit. Of some 83,000 tested, about 20% had one in any assay.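 Single-dose data. Exposure time 48 hours. Values below 10 considered active.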 Unmarked numbers belong to inactive results. Calls of active or inactive are those of the source.

`CC(=O)CC/C=C(\C)[C@H](O)[C@H](C)C(=O)O[C@H]1C[C@H](C)C=C2C=C[C@@]3(C)O[C@@H](O)CC(=O)[C@]3(C)[C@H]21`: the growth in the assay on DU-145 prostate is -22% (active); in the assay on K-562 leukemia it was -8.89% (active); in the assay with MALME-3M melanoma it was -82.5% (active); in the assay with MDA-MB-231 breast, -39.2% (active); in the assay with RXF 393 renal, -88% (active); in the assay with SF-268 CNS it was -21.5% (active). Moreover, the growth in the assay with SF-295 CNS was -22.7% (active); in the assay on SF-539 CNS it was -35.2% (active); with UACC-257 melanoma it was -33.7% (active); in the assay with M14 melanoma, -84.2% (active); in the assay with HCT-15 colon it was 0.209% (active); in the assay with HT29 colon, -33.8% (active). The growth is -85.3% (active) in the assay on SNB-75 CNS; -12.3% (active) in the assay on SNB-19 CNS; -25.9% (active) in the assay on U251 CNS; -31.2% (active) with PC-3 prostate; -91.7% (active) in the assay with SK-MEL-5 melanoma; -56.6% (active) in the assay with UACC-62 melanoma. In addition, the growth was -55.1% (active) in the assay with LOX IMVI melanoma and -40.7% (active) with SK-MEL-28 melanoma.
For `CCCC(C)(C)COC(=O)c1cccc(N)c1`, the growth was 106% in the assay on DU-145 prostate; 87% with K-562 leukemia; 92% with MALME-3M melanoma; 106% with MDA-MB-231 breast; 123% in the assay on RXF 393 renal; 97.7% in the assay on SF-268 CNS. In addition, the growth in the assay with SF-295 CNS was 101%; with SF-539 CNS, 103%; in the assay on UACC-257 melanoma, 83.3%; with M14 melanoma, 99.4%; with HCT-15 colon, 113%; with HT29 colon, 78.5%. In addition, the growth is 94.5% in the assay with SNB-75 CNS; 106% with SNB-19 CNS; 89.1% with U251 CNS; 78.1% with PC-3 prostate; 102% in the assay with SK-MEL-5 melanoma; 96.6% in the assay on UACC-62 melanoma. In addition, the growth is 101% in the assay on LOX IMVI melanoma and 117% with SK-MEL-28 melanoma.
With `Nc1ncnc2c1c(-c1ccc(Oc3ccccc3)cc1)nn2C[C@H]1SSC[C@@H]1O`, the growth was 48% in the assay with DU-145 prostate; 5.41% (active) in the assay with K-562 leukemia; -48.4% (active) in the assay on MALME-3M melanoma; 61.4% in the assay with MDA-MB-231 breast; 28.7% in the assay on RXF 393 renal; 43.4% in the assay on SF-268 CNS. Further, the growth in the assay with SF-295 CNS was 48.4%; with SF-539 CNS, 38%; in the assay on UACC-257 melanoma, 9.88% (active); in the assay with M14 melanoma it was -90% (active); with HCT-15 colon it was 65.7%; with HT29 colon, 5.36% (active). In addition, the growth in the assay on SNB-75 CNS was 37.3%; in the assay with SNB-19 CNS, 66.5%; with U251 CNS, 45.9%; in the assay on PC-3 prostate, 64%; in the assay on SK-MEL-5 melanoma, -73.9% (active); with UACC-62 melanoma, -66.7% (active). Moreover, the values for the growth in the assay with LOX IMVI melanoma and in the assay with SK-MEL-28 melanoma were 11.9% and -29.4% (active), respectively.
With `NS(=O)(=O)c1ccc(Nc2nc(O)c(/C=C3\C=Nc4ccccc43)s2)cc1`, the growth was 110% with DU-145 prostate; 101% with K-562 leukemia; 92.7% with MALME-3M melanoma; 87.9% with MDA-MB-231 breast; 111% in the assay with RXF 393 renal; 106% with SF-268 CNS. Further, the growth with SF-295 CNS was 102%; in the assay with SF-539 CNS, 98.1%; in the assay with UACC-257 melanoma, 88.7%; in the assay with M14 melanoma, 103%; in the assay with HCT-15 colon, 107%; in the assay with HT29 colon, 114%. In addition, the growth in the assay on SNB-75 CNS was 93.7%; in the assay with SNB-19 CNS, 91.6%; with U251 CNS it was 94.6%; in the assay with PC-3 prostate it was 92.1%; with SK-MEL-5 melanoma, 101%; with UACC-62 melanoma, 82.6%. Also, the results for the growth in the assay with LOX IMVI melanoma and in the assay on SK-MEL-28 melanoma were 97.3% and 110%, respectively.
As to `CC1CCc2cc(F)cc3c(=O)c(C(=O)O)cn1c23` (stereo not given), the growth in the assay on DU-145 prostate was 110%; in the assay on K-562 leukemia, 92.6%; in the assay on MALME-3M melanoma, 99.9%; in the assay with MDA-MB-231 breast, 82.8%; with RXF 393 renal it was 108%; with SF-268 CNS it was 105%. Moreover, the growth in the assay on SF-295 CNS was 97.6%; in the assay with SF-539 CNS, 107%; in the assay on UACC-257 melanoma, 101%; with M14 melanoma it was 97.6%; in the assay on HCT-15 colon, 105%; in the assay on HT29 colon, 116%. The growth with SNB-75 CNS was 109%; in the assay on SNB-19 CNS, 93.1%; in the assay on U251 CNS, 101%; with PC-3 prostate, 96.6%; in the assay on SK-MEL-5 melanoma it was 102%; in the assay with UACC-62 melanoma, 92.8%. The figures for the growth with LOX IMVI melanoma and with SK-MEL-28 melanoma were 69.1% and 120%, respectively.
For `COc1cccc(C2CC(c3cc(OC)c(OC)c(OC)c3)=NN2)c1` (stereo not given), the growth with DU-145 prostate was 104%; in the assay on K-562 leukemia, 14.5%; in the assay with MALME-3M melanoma, 91.6%; in the assay on MDA-MB-231 breast it was 98%; in the assay on RXF 393 renal it was 83.8%; in the assay with SF-268 CNS it was 93%. Also, the growth in the assay on SF-295 CNS was 81.8%; in the assay on SF-539 CNS, 92.2%; in the assay on UACC-257 melanoma, 99.4%; in the assay on M14 melanoma, 83%; in the assay with HCT-15 colon, 67.3%; in the assay with HT29 colon it was 37.1%. Moreover, the growth in the assay with SNB-75 CNS is 74.4%; with SNB-19 CNS, 77.2%; in the assay with U251 CNS, 85.6%; in the assay with PC-3 prostate, 69.1%; with SK-MEL-5 melanoma, 83.7%; with UACC-62 melanoma, 82.4%. Also, the results for the growth with LOX IMVI melanoma and with SK-MEL-28 melanoma were 61% and 101%, respectively.
Take `CCCCOc1c(N)cc(Cl)cc1C(=O)OCCN(CC)CC`: the growth with DU-145 prostate was 116%; with K-562 leukemia it was 83.9%; in the assay on MALME-3M melanoma, 102%; with MDA-MB-231 breast, 101%; in the assay on RXF 393 renal it was 125%; with SF-268 CNS, 98.6%. Also, the growth in the assay with SF-295 CNS was 101%; in the assay on SF-539 CNS it was 104%; with UACC-257 melanoma, 78.3%; in the assay with M14 melanoma it was 107%; in the assay with HCT-15 colon it was 111%; with HT29 colon, 74.8%. Besides, the growth in the assay on SNB-75 CNS was 101%; with SNB-19 CNS it was 101%; in the assay on U251 CNS, 90.1%; in the assay on PC-3 prostate, 80.9%; with SK-MEL-5 melanoma, 102%; with UACC-62 melanoma it was 96.7%. Besides, the growth in the assay with LOX IMVI melanoma is 103%; with SK-MEL-28 melanoma, 114%.
For the compound `O=C(Nc1ccc(-n2ccc3c(NC(=O)c4ccccc4)ncnc32)cc1)c1ccc(Cl)c(C(F)(F)F)c1`, the growth in the assay on DU-145 prostate is 23.1%; in the assay on K-562 leukemia, 7.82% (active); in the assay on MALME-3M melanoma it was 26.9%; in the assay on MDA-MB-231 breast, 12.2%; in the assay with RXF 393 renal, 19%; in the assay with SF-268 CNS it was 18.7%. Further, the growth with SF-295 CNS is 11.7%; in the assay with SF-539 CNS, 31.9%; with UACC-257 melanoma, 46%; in the assay on M14 melanoma, 9.79% (active); in the assay with HCT-15 colon, 3.27% (active); in the assay with HT29 colon, -50.6% (active). The growth was 66.5% in the assay on SNB-75 CNS; 24.7% in the assay with SNB-19 CNS; -62.9% (active) in the assay on U251 CNS; 29.1% in the assay with PC-3 prostate; 26.3% in the assay with SK-MEL-5 melanoma; 5.8% (active) in the assay on UACC-62 melanoma. The results for the growth in the assay on LOX IMVI melanoma and with SK-MEL-28 melanoma were -9.6% (active) and 62.5%, respectively.
